# Bioassay records from PubChem BioAssay.
# Calb biofilm kill: kills Candida albicans biofilms | inhibition, % at 6 µM | 0.14% of 85,000 active | C. albicans biofilm + clotrimazole, Alamar Blue;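 active = inhibition above 20%; inactive = inhibition below 20%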;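 also: preformed 24 hr biofilms exposed to compound for 48 hr; 0% = biofilm without compound and 100% = blank killed by clotrimazole plus chlorhexidine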
# DAT uptake mod: modulates human dopamine transporter uptake under cocaine | 1.3% of 110,000 active | B-score at 10 µM | LLC-PK1 hDAT cells, [14C]-dopamine uptake with cocaine IC80; actives deviate in either direction;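 active = Z score or B-score, a plate-position-corrected score, falls beyond the plate's 99.7% confidence bounds, in either direction; inactive = both scores lie inside the 99.7% bounds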;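 also: scored against the spread of the other compound wells on the same plate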
# D1 allo mod: D1 dopamine receptor (human) allosteric modulation; B-score at 10 µM; HEK293 D1, CRE-luciferase, dopamine EC30 potentiation; actives deviate in either direction; AID 641; 5.9% of 58,000 active; P21728;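 active = luminescence count or its row- and column-corrected plate score outside the 99.7% band of the plate's sample wells, on either side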
# Target sequence (P21728 whole entry, looked up): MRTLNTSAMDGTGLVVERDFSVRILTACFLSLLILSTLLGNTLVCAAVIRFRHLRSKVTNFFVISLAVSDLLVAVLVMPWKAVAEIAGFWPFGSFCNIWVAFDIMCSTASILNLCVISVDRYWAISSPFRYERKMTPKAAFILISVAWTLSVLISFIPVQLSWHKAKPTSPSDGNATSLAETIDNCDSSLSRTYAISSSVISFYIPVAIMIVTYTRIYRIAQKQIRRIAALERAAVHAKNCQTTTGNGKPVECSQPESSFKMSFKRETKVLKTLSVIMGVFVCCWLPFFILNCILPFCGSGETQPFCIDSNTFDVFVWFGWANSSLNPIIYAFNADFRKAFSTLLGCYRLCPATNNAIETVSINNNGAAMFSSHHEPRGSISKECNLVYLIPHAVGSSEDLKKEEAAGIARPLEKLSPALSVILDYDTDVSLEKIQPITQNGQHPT
# HePTP inhibitor: blocks human HePTP tyrosine phosphatase. P35236. inhibition, % at 20 µM. 0.64% of 110,000 active. AID 521. recombinant HePTP phosphatase activity, OD absorbance; in the data active = inhibition above about 50%;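 also: plate controls were vehicle for no effect and reference inhibitor for full effect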
# TNAP act mid DEA: activates human TNAP at intermediate phosphate acceptor concentration. P05186. purified TNAP, CDP-star luminescence, 100 mM DEA, 30 min; active compounds read high; scale: 0 levamisole-inhibited, 1 vehicle-only enzyme. activation factor at 20 µM. 64,000 tested, under 10 active. AID 813;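 active = activation factor of at least 2 at 20 µM, relative to controls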
# PLAP act: activates human placental alkaline phosphatase | P05187 | purified PLAP enzyme, luminescent substrate read-out; active compounds read high | activation fold at 20 µM | 1.2% of 96,000 active | AID 696; in the data active = activation fold above about 2
# * = called active by the depositor; / = no result given; ! = not confirmed by another sample. The entries come from a sample that favours hits as a whole.
SMILES,Calb biofilm kill,DAT uptake mod,D1 allo mod,HePTP inhibitor,TNAP act mid DEA,PLAP act
O=C(c1ccccc1CCc1ccccc1)N1CCOCC1,4,-6.8*,-0.79,0,1,1.2
O=c1cc(-c2ccccc2Cl)c2c([nH]1)CCC2,-1,-0.41,0.19,1,0.8,/
Cc1ccc(S(=O)(=O)NCc2nnc(NC(=O)c3ccc(Br)cc3)s2)cc1,/,/,/,58*,/,/
O=C(Nc1ccc(S(=O)(=O)N2CCc3ccccc32)cc1)c1ccco1,/,-0.69,-4.9*,7,0.9,1
CS(=O)(=O)N(CC(=O)N1CCCC1)c1ccc(Oc2ccccc2)cc1,/,/,/,0,/,/
Cc1ccccc1C(=O)Nc1ccc2c(c1)OCO2,3,2,-4.3*,2,1,0.8
Cc1ccc(S(N)(=O)=O)cc1NC(=O)Cc1ccccc1,/,/,/,-8,/,/
O=C1N=c2ccccc2=C1c1cc(-c2ccccc2)oc1O,/,/,/,56*,/,/
CC1(C)OC2OC(COC(=O)c3ccccc3Cl)C3OC(C)(C)OC3C2O1 (stereo not drawn),/,/,/,-4,/,/
CCCCCC(=O)NC(NC(=S)Nc1ccc(S(N)(=O)=O)cc1)C(Cl)(Cl)Cl (stereo not drawn),/,-3.6*,/,/,/,1.1
CN(C(=S)Nc1ccccc1)c1ccccc1,/,/,/,102*,/,/
COc1cc(/C=N\N2CCN(c3ccccc3)CC2)cc(Br)c1O,/,/,/,-4,/,/
CCOC(=O)c1c(C)sc(Sc2ccc(Cl)cc2[N+](=O)[O-])c1OC,3,0.002,/,102*,/,0.9
COc1ccc(-n2ncc3c(N4CCCCC4)ncnc32)cc1,-2,1.6,-7.1*,0,1,/
COc1cccc(OCCCCN2CCCC2)c1,/,/,/,7,/,/
CN(C)c1ccc(C=Nc2ccccc2)cc1,5,-0.97,/,/,/,1
CCc1ccc(-n2nc(C)c3c(C)cc(=O)oc32)cc1,/,/,/,-15,/,/
O=c1oc2c(CN3CCCCCC3)c(O)ccc2cc1-c1nc2ccccc2[nH]1,8,/,0.12,-7,1.1,2.4*
Cc1ccc(CNC(=O)CSc2nc3n[nH]c(C)c3c(=N)n2-c2cccc(C)c2)cc1,6,0.57,/,/,/,2.5*
COc1ccc(CCNC(=O)c2ccn[nH]2)cc1OC,10,-0.41,1.5,8,0.9,1
O=C(COc1ccc2ccccc2c1)Nc1cccc(Br)c1,/,/,/,70*,/,/
CCc1ccc(NC(=O)C2CC(=O)N(c3ccccc3)C2)cc1 (stereo not drawn),/,/,/,-1,/,/
Clc1ccc(OCc2nc(-c3ccccn3)n[nH]2)cc1,6,1.1,-0.73,2,0.9,2.3*
O=C1NC(=O)N(c2ccc(Cl)cc2)C(=O)/C1=C/c1cc(I)c(O)c([N+](=O)[O-])c1,/,/,/,12,/,/
NS(=O)(=O)c1ccc(CNC2CC(=O)N(c3ccc(Cl)c(Cl)c3)C2=O)cc1 (stereo not drawn),/,/,/,6,/,/
SMILES,Calb biofilm kill,DAT uptake mod,D1 allo mod,HePTP inhibitor,TNAP act mid DEA,PLAP act
C/C(=N\NC(=O)c1cc(C2CC2)[nH]n1)c1ccc(C)cc1,/,/,/,-9,/,/
Cc1ccc(/C=C/C(=O)NCc2ccc(F)cc2)cc1,/,/,/,7,/,/
COc1cc(/C=C(/C#N)c2nc3ccccc3[nH]2)c([N+](=O)[O-])cc1OCCC(C)C,/,/,/,-5,/,/
Cc1cc2c3c(c1)C(C)(c1ccccc1)CC(C)(C)N3C(=O)C21C(C#N)=C(N)OC2=C1C(=O)CC(C)(C)C2 (stereo not drawn),11,-0.088,/,/,/,2*
O=C(Nc1nc2ccccc2n1CCN1CCCCC1)C1CCCCC1,4,-0.72,/,/,/,1.6
O=C(CSc1ncn[nH]1)Nc1c(F)cc(F)cc1Br,5,/,/,/,/,2.1*
O=C(Nc1ccc(CN2CCOCC2)cc1)c1cc2ccccc2o1,5,1.3,-4.9*,-2,0.9,1.6
CCc1ccc(NCc2nc3ccccc3c(=O)[nH]2)cc1,/,-9.2*,/,/,/,1.1
C=CCSc1nc2sc(C)c(C)c2c(=O)n1CC=C,9,1.4,/,/,/,/
O=c1c2ccccc2cnn1-c1nc2ccccc2s1,7,/,-4.5*,0,0.9,/
O=C(Cc1ccccc1)Nc1ccc(-c2nc3ccccc3s2)c(O)c1,/,/,/,-5,/,/
